Assay [1] in a line: ATG_PXRE_CIS: Attagene CIS-FACTORIAL HepG2 Assay for human Pregnane X Receptor Element (PXRE) (AID 2282957). The note with it: HepG2 Attagene CIS-FACTORIAL PXRE reporter, mRNA; actives raise or lower the signal. In outline: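 HepG2 cells transiently transfected with cis-regulated multiple reporter transcription units; endogenous factor activity measured as reporter mRNA 24 h after dosing. RT-PCR, fluorescent primer extension, HpaI digestion, capillary electrophoresis; bidirectional fit versus DMSO baseline.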

The nature of assay [2]: ATG_PPRE_CIS: Attagene CIS-FACTORIAL HepG2 Assay for human Peroxisome Proliferator-activated Response Element (PPRE) (AID 2282958). The note with it: HepG2 PPRE cis-element reporter, Attagene transcription factor profiling; actives raise or lower the signal. In a few lines: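 HepG2, transient MRTU transfection (cis promoter elements, endogenous TFs). 24 h dosing. RNA → oligo(dT) RT → PCR → 6-FAM primer extension → HpaI digest → CE. Bidirectional fit vs DMSO.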

Assay [3] in a line: ATG_RORE_CIS: Attagene CIS-FACTORIAL HepG2 Assay for human RAR-related Orphan Receptor Element (RORE) (AID 2282959). Conditions: HepG2 Attagene cis-factorial RORE reporter, mRNA; actives raise or lower the signal. In a few lines:
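Transient MRTU transfection of human HepG2 liver cells (FuGene 6); 24 h compound exposure; TriZol RNA, oligo(dT) RT, PCR, FAM labeling, HpaI cut, CE fragment analysis. DMSO = negative control/baseline.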

Assay [4] in a line: ATG_Sox_CIS: Attagene CIS-FACTORIAL HepG2 Assay for human SRY-box transcription factor (SOX) (AID 2282960). Conditions: HepG2 Attagene cis-factorial SOX reporter, mRNA; actives raise or lower the signal. In a few lines:
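Endogenous factor activity in human liver HepG2 cells carrying transfected cis-regulated reporter units. RNA taken 24 h post-dose, reverse-transcribed, PCR-amplified and sized by capillary electrophoresis. Gain or loss of signal fitted relative to DMSO.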

Assay [5] concerns the target Transcription factor Sp1 (Homo sapiens) (UniProt P08047). The assay can be described thus: ATG_Sp1_CIS: Attagene CIS-FACTORIAL HepG2 Assay for human Specificity Protein 1 (Sp1) (AID 2282961). The note with it: HepG2 Sp1 cis-reporter transcription, actives raise or lower the signal. In a few lines: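 Transient MRTU-transfected HepG2, 24 h compound exposure. Total RNA → oligo(dT) RT → PCR of reporter → 6-FAM primer extension → HpaI digest → CE. Endpoint fitted both directions vs DMSO.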

The nature of assay [6]: ATG_SREBP_CIS: Attagene CIS-FACTORIAL HepG2 Assay for human Sterol Regulatory Element Binding (SREBP) (AID 2282962). The note with it: HepG2 Attagene cis-factorial SREBP reporter, mRNA; actives raise or lower the signal. In a few lines: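 Transfected HepG2 (cis-regulated reporter library, endogenous TFs) → compound 24 h → total RNA → oligo(dT) RT → reporter-specific PCR → FAM primer extension, HpaI cut → CE fluorescence. Fit bidirectional vs DMSO.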

Assay [7] deals with Signal transducer and activator of transcription 3 (Homo sapiens) (UniProt P40763). As to the kind of experiment: ATG_STAT3_CIS: Attagene CIS-FACTORIAL HepG2 Assay for human Signal Transducer and Activator of Transcription 3 (STAT3) (AID 2282963). Conditions: HepG2, Attagene cis-factorial STAT3 reporter transcription; actives raise or lower the signal. In outline:
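HepG2 cells transiently transfected with multiple cis-element-driven reporter units report endogenous transcription factor activity. After 24 h compound exposure, reporter mRNA is measured by RT-PCR, 6-FAM labelling, HpaI digestion and capillary electrophoresis. Fitted bidirectionally versus DMSO.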

Assay [8] can be described thus: ATG_TA_CIS: Attagene CIS-FACTORIAL HepG2 Assay for human TA Basal Promoter (AID 2282964). The note with it: HepG2 Attagene CIS-factorial TA basal promoter reporter; actives raise or lower the signal. In outline: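 Read-out: fluorescent reporter-transcript fragments resolved by capillary electrophoresis after RT-PCR and HpaI digestion. Source: HepG2 cells carrying transiently transfected multi-reporter cis constructs, treated 24 h. Endpoint fitted bidirectionally relative to DMSO.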

Assay [9] is described as follows: ATG_TCF_b_cat_CIS: Attagene CIS-FACTORIAL HepG2 Assay for human T-Cell-Factor with beta-catenin (TCF/b-cat) (AID 2282965). The note with it: HepG2 TCF/beta-catenin cis-reporter transcription, actives raise or lower the signal. In outline:
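HepG2, transient MRTU transfection, cis-element-driven reporters (endogenous TFs). 24 h compound exposure. Readout: reporter mRNA by RT-PCR + 6-FAM primer extension, HpaI digest, capillary electrophoresis. Gain/loss fit vs DMSO baseline.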

Assay [10] can be described thus: ATG_TAL_CIS: Attagene CIS-FACTORIAL HepG2 Assay for human TAL Basal Promoter (AID 2282966).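 Note: background control endpoint measuring basal TAL promoter reporter mRNA not a specific factor.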 The note with it: HepG2 Attagene cis-factorial TAL promoter reporter; actives raise or lower the signal. In a few lines:
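HepG2 cells were transiently transfected with promoter-driven multiplexed reporter units and dosed for 24 h. Reporter mRNA was measured by RT-PCR with capillary electrophoresis fluorescence; bidirectional fits used DMSO as baseline, serving as a background control.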

Assay [11] is described as follows: ATG_TGFb_CIS: Attagene CIS-FACTORIAL HepG2 Assay for human Transforming Growth Factor (TGF) (AID 2282967). The note with it: HepG2 Attagene CIS TGFb reporter, mRNA transcription; actives raise or lower the signal. In outline:
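Transient MRTU transfection of HepG2 (FuGene 6). Dose 24 h. TriZol RNA, oligo(dT) RT, PCR, 6-FAM primer extension, HpaI cut, CE. Bidirectional fit, DMSO = baseline.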

Assay [12] is described as follows: ATG_VDRE_CIS: Attagene CIS-FACTORIAL HepG2 Assay for human Vitamin D Receptor Element (VDRE) (AID 2282968). The note with it: HepG2 VDRE cis-reporter transcription, actives raise or lower the signal. In outline:
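Transiently transfected HepG2 cells carrying cis-regulated reporter transcription units were exposed for 24 h. Reporter mRNA was measured by RT-PCR with fluorescent labelling and capillary electrophoresis, and fitted in both directions against DMSO.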

The target in assay [13] is X-box-binding protein 1 (Homo sapiens) (UniProt P17861). As to the kind of experiment: ATG_Xbp1_CIS: Attagene CIS-FACTORIAL HepG2 Assay for human X-box Binding Protein 1 (XBP1) (AID 2282972). The note with it: HepG2 XBP1 cis-element reporter, Attagene multiplex; actives raise or lower the signal. In outline: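 HepG2, transient MRTU transfection (cis-promoter driven), 24 h compound exposure. Total RNA → oligo(dT) RT → PCR → 6-FAM labeling → HpaI cut → CE. Bidirectional fit vs DMSO.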
Sequence of X-box-binding protein 1 (Homo sapiens) (P17861 whole entry, looked up): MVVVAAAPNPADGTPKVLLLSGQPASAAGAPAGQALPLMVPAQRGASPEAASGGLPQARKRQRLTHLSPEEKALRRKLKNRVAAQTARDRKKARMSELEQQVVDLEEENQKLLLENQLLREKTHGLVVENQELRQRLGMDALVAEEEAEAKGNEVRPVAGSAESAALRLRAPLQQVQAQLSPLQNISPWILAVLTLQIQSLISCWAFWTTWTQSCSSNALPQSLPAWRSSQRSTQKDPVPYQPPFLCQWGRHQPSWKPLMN

Assay [14] in a line: ATG_M_19_TRANS: Attagene TRANS-FACTORIAL HepG2 Assay for M19 Transcription Factor (Internal Marker) (AID 2282974; active = hit-call score of the fitted dose curve at least 0.9, where 1 is the maximum). Conditions: HepG2 Attagene TRANS-FACTORIAL M19 internal marker reporter. In a few lines: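 Fluorescence of 6-FAM-labelled reporter cDNA fragments, separated by capillary electrophoresis, served as the readout. These derived from HepG2 cells carrying transfected GAL4-UAS reporter units after 24 h dosing, with DMSO as negative control.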

Assay [15] is described as follows: ATG_GAL4_TRANS: Attagene TRANS-FACTORIAL HepG2 Assay for GAL4 (Internal Marker) (AID 2282976; active = hit-call score of the fitted dose curve at least 0.9, where 1 is the maximum). The note with it: HepG2 Attagene TRANS GAL4 internal marker reporter. In outline:
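HepG2 cells transiently transfected with multiplexed GAL4-UAS reporter constructs were dosed for 24 h. Reporter mRNA was measured by RT-PCR, 6-FAM primer extension, HpaI digestion and capillary electrophoresis, and gain of signal was fitted relative to DMSO.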

The target of assay [16] is Glucocorticoid receptor (Homo sapiens) (UniProt P04150). The assay can be described thus: ATG_GR_TRANS: Attagene TRANS-FACTORIAL HepG2 Assay for human Glucocorticoid Receptor (GR) (AID 2282978; active = hit-call score of the fitted dose curve at least 0.9, where 1 is the maximum;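 note: activators score as hits since higher reporter transcript over DMSO is fitted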). The note with it: HepG2 Attagene TRANS GR reporter, mRNA transcription. In outline:
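Fluorescent capillary-electrophoresis quantitation of reporter mRNA is the readout, taken 24 h after dosing human HepG2 cells carrying transiently transfected GAL4-UAS reporter units activated by chimeric NR-GAL4 fusions; activity scored as induction over DMSO.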

The target in assay [17] is Estrogen receptor (Homo sapiens) (UniProt P03372). The assay can be described thus: ATG_ERa_TRANS: Attagene TRANS-FACTORIAL HepG2 Assay for human Estrogen Receptor alpha (ERa) (AID 2282970; active = hit-call score of the fitted dose curve at least 0.9, where 1 is the maximum). The note with it: HepG2 Attagene TRANS ERa GAL4 reporter, mRNA. In a few lines: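 HepG2 cells transiently transfected with multiplexed GAL4-UAS reporter units; ERa activity read via exogenous chimeric NR-Gal4 protein. After 24 hour compound exposure, reporter mRNA measured by RT-PCR with 6-FAM labelling and capillary electrophoresis; gain-of-signal fitted relative to DMSO.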
Sequence of Estrogen receptor (Homo sapiens) (P03372 whole entry, looked up, the tested form may be a part): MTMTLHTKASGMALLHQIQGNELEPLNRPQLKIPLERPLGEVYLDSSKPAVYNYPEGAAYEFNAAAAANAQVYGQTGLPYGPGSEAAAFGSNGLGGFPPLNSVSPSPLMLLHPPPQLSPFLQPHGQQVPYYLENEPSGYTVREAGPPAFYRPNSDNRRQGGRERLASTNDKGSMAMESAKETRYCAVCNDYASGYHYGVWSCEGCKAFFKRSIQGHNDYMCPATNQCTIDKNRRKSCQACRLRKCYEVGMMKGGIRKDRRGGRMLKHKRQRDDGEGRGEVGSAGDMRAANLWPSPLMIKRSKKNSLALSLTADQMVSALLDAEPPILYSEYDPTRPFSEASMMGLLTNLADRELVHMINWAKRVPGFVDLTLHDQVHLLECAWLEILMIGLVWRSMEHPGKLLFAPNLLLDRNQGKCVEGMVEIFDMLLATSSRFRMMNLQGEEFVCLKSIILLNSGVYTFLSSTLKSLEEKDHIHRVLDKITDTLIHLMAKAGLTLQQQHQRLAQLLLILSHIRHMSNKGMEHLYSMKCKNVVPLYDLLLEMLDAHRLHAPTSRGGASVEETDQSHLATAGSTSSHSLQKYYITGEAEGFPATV

Assay [18] concerns the target Estrogen-related receptor gamma (Homo sapiens) (UniProt P62508). As to the kind of experiment: ATG_ERRg_TRANS: Attagene TRANS-FACTORIAL HepG2 Assay for human Estrogen-Related Receptor gamma (ERRg) (AID 2282977; active = hit-call score of the fitted dose curve at least 0.9, where 1 is the maximum;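 note: hits increase reporter signal over DMSO so potencies reflect activators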). Conditions: HepG2 Attagene TRANS reporter, ERRg transactivation. In a few lines:
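Transfect HepG2 with multiple GAL4-UAS reporter transcription units; dose chemicals 24 h; isolate RNA, reverse-transcribe with oligo(dT), PCR-amplify, label with 6-FAM, digest with HpaI; size fragments by capillary electrophoresis. DMSO serves as negative control.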

Several values for one entry are separate records, joined by “and”; a condition that tells them apart may be missing. Equal entries are not always repeated. Results filed as inconclusive are left out. Activity calls are given as the source filed them. Rule for the calls, unless noted: active = hit-call score of the fitted dose curve at least 0.9, where 1 is the maximum; inactive = score below 0.9.

Sequence of Estrogen-related receptor gamma (Homo sapiens) (P62508 whole entry, looked up, the tested form may be a part): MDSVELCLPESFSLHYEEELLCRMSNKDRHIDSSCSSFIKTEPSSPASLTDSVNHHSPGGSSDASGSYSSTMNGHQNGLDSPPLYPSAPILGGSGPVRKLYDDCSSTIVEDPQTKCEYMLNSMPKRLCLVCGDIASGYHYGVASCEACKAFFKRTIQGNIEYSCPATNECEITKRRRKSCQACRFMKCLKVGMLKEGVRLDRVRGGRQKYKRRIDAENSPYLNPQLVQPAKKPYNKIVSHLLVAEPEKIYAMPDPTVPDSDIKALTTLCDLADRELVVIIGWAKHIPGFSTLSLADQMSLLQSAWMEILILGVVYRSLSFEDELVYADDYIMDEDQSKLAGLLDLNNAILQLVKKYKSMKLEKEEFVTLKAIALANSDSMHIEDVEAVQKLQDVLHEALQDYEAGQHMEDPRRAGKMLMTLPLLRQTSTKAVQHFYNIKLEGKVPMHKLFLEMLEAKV
Sequence of Glucocorticoid receptor (Homo sapiens) (P04150 whole entry, looked up, the tested form may be a part): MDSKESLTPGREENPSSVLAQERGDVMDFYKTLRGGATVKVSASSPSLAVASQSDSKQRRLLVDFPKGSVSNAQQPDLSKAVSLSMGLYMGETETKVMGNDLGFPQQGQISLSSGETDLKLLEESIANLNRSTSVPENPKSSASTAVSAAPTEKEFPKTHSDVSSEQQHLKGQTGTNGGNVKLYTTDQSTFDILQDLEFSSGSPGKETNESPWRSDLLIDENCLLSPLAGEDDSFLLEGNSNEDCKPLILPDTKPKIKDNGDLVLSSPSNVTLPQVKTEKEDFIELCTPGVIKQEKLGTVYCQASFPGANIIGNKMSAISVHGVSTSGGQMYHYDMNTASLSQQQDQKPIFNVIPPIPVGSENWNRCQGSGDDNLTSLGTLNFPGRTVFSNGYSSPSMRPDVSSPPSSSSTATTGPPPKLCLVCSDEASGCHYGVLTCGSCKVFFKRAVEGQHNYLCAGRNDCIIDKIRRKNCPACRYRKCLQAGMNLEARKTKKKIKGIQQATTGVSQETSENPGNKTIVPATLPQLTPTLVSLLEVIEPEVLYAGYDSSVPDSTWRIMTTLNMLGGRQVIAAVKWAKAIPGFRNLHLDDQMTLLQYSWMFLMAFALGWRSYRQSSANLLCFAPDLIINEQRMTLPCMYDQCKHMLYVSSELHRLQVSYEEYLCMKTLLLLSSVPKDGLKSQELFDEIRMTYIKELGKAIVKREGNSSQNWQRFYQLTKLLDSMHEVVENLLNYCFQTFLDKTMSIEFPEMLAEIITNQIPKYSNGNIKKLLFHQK
Sequence of Transcription factor Sp1 (Homo sapiens) (P08047 whole entry, looked up): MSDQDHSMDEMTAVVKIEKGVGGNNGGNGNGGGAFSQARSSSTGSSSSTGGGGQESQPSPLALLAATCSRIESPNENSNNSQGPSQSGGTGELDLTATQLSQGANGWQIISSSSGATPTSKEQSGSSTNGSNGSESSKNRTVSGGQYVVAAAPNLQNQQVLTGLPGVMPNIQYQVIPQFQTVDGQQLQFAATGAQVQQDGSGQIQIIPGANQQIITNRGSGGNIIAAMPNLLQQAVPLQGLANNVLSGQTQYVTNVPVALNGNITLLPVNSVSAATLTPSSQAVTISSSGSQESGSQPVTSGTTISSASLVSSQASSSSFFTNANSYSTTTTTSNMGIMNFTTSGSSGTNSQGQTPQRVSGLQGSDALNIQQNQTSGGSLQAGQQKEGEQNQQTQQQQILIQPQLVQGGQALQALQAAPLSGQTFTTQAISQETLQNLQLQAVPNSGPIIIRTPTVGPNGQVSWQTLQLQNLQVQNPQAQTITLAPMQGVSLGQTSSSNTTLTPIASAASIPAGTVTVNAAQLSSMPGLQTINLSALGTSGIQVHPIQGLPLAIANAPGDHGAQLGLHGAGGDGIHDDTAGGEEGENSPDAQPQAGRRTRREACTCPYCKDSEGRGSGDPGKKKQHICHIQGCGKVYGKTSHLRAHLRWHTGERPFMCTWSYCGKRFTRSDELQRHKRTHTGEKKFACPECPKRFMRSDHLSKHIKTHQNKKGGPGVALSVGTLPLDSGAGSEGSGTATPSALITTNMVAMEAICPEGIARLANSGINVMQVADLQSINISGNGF
Sequence of Signal transducer and activator of transcription 3 (Homo sapiens) (P40763 whole entry, looked up): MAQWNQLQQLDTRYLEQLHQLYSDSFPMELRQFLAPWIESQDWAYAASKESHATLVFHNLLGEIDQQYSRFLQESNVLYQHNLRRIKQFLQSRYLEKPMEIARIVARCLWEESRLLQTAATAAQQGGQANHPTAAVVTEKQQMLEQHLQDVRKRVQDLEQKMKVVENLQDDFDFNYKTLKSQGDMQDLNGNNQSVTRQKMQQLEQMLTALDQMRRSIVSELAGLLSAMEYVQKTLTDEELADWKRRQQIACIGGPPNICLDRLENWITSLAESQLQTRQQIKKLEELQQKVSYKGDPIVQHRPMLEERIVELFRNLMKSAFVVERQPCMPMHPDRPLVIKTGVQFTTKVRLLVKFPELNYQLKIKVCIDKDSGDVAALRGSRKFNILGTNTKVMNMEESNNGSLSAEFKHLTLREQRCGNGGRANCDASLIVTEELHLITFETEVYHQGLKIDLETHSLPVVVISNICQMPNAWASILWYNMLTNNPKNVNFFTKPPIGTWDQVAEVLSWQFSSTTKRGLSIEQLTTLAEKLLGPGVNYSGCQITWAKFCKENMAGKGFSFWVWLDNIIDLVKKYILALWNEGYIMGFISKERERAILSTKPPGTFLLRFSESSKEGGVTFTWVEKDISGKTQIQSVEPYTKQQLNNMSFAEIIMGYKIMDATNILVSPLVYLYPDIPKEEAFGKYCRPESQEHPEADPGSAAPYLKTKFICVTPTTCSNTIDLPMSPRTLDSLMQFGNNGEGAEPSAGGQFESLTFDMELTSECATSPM

On to `CCC(=O)O`, for which the outcome in assay [1], in assay [2], in assay [3], in [4], in assay [5] and in assay [6] was inactive. For the same compound, the result in [7], in assay [8], in assay [9], in assay [10], in [11] and in assay [12] was inactive. Besides, the compound was called inactive in [13], in assay [14], in assay [15] and in [16].
`CC=O`: the outcome in assay [1], in assay [2], in assay [3], in assay [4], in [5] and in assay [6] was inactive. Besides, the compound was called inactive in assay [7], in [8], in [9], in [10], in assay [11] and in assay [12]. Further, the call in [13], in [14] and in [15] was inactive.
As a reminder, the AC50 is the concentration giving half of the maximal activity seen. `CCCCc1oc2ccccc2c1C(=O)c1cc(I)c(OCCN(CC)CC)c(I)c1`: the AC50 in assay [1] was 1.44 µM (active); in assay [4], 128 µM (active); in assay [5] it was 130 µM (active); in [6], 19.7 µM (active); in [8] it was 19.8 µM (active); in assay [10], 26.1 µM (active). Besides, the results for the half-maximal activity concentration (AC50) in assay [12] and in assay [13] were 9.14 µM (active) and 26.4 µM (active), respectively. The compound was classed as inactive in [2], in assay [3], in assay [7], in assay [9], in assay [11] and in assay [17]. Also, the result in [14], in assay [18] and in [16] was inactive.
Turning to `O=C1c2ccc(O)c(O)c2C(=O)c2c(O)ccc(O)c21`, the AC50 in assay [1] is 13.5 µM (active). The outcome in assay [2], in assay [3], in assay [4], in [5], in assay [6] and in assay [7] was inactive. Besides, the compound was classed as inactive in assay [8], in assay [10], in [11], in assay [12], in [13] and in [18].
As for `FC(F)=C(F)C(F)(F)C(F)(F)C(F)(F)C(F)F`, the compound was classed as inactive in [1], in assay [2], in assay [3], in assay [4], in [5] and in assay [6]. Besides, the compound was classed as inactive in assay [7], in assay [8], in [10], in assay [11], in assay [12] and in [13]. The result in [14], in assay [15] and in assay [18] was inactive.
On to `OCC1CCC(CO)CC1` (centres undefined), for which the call in assay [1], in assay [2], in assay [3], in assay [4], in assay [5] and in assay [6] was inactive. The compound was classed as inactive in assay [7], in assay [8], in assay [9], in assay [10], in assay [11] and in assay [12]. For the same compound, the compound was classed as inactive in assay [17], in [13] and in assay [16].
In the case of `CC1=NN(c2ccccc2)C(=O)C1`, the AC50 in [1] was 66.2 µM (active) and 60 µM (active). Besides, the result in assay [2], in [3], in assay [4], in assay [5], in [6] and in assay [7] was inactive. For the same compound, the compound was called inactive in assay [8], in assay [9], in assay [10], in assay [11], in assay [13] and in assay [14]. In addition, in [16], the compound was called inactive.
With `CCCCC(CC)C(=O)O` (centres undefined), the result in [1], in assay [2], in [3], in assay [4], in assay [5] and in assay [6] was inactive. For the same compound, the call in assay [7], in [8], in assay [9], in assay [10], in assay [11] and in [13] was inactive. Further, the result in assay [14] and in [15] was inactive.

Source of the values: PubChem BioAssay (EPA / NIEHS).
